Holding throughout (test): qHTS profiling for inhibitors of Plasmodium falciparum proliferation (AID 504749); further: nearly all actives have a fitted effect of over 60% in size
What all share (conditions): P. falciparum in erythrocytes, SYBR Green DNA, 72 h; series mostly up to 28.7 µM
In general terms: Quantitative high-throughput screening tests each substance at several concentrations.

Assay [1] has as its system CP237. The method, boiled down:
(§1)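 Parasite proliferation within erythrocytes, 72 h exposure. Endpoint: SYBR Green I fluorescence after overnight lysis at room temperature. Controls: 0.29 uM artemisinin, DMSO.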

Assay [2] has as its system CP238. The procedure, abridged:
as §1

The subject of assay [3] is CP247. The procedure, abridged: as §1
Assay [4] deals with CP250. The procedure, abridged: as §1
For assay [5], the system named is CP252. The method, boiled down: as §1
For assay [6], the system named is CP256. The procedure, abridged: as §1
Assay [7] relates to CP262. The method, boiled down:
as §1

For assay [8], the system named is CP265. The procedure, abridged: as §1
Assay [9] relates to CP266. The method, boiled down:
as §1

For assay [10], the system named is CP268. The method, boiled down: as §1
Assay [11] deals with CP269. The procedure, abridged: as §1
Assay [12] concerns CP286. The method, boiled down:
as §1

In assay [13] the test system is CP291. The method, boiled down: as §1
Assay [14] deals with CP297. The method, boiled down: as §1
For assay [15], the system named is CP305. The method, boiled down:
as §1

Assay [16] relates to CP315. The procedure, abridged: as §1
The subject of assay [17] is CP325. The method, boiled down:
as §1

In assay [18] the test system is CP329. The method, boiled down: as §1
Assay [19] concerns CP335. The method, boiled down:
as §1

Assay [20] deals with CP260. The procedure, abridged: as §1

Results filed as inconclusive are left out. Activity calls are given as the source filed them. The call rests on the fitted dose curve; in most records, active means well fitted inhibition curve with a large enough effect; inconclusive means small, poorly fitted or top-dose-only effect; inactive means flat fitted curve, though single readings scatter.
Potency means the concentration at half of the fitted maximal effect.

Regarding `CC(=O)Oc1ccc(C(=C2CCCCC2)c2ccc(OC(C)=O)cc2)cc1`, the Potency entry in assay [1], in [2], in [3], in assay [4], in [5] and in [6] was “inactive” throughout. In addition, the Potency result in [7], in assay [8], in assay [9], in [10], in assay [11] and in assay [12] was “inactive” throughout. Besides, the Potency result in assay [13], in assay [14], in assay [15], in [16], in [17] and in assay [18] was “inactive” throughout. Besides, the Potency entry in assay [19] was “inactive”.
As for `COc1cc(-c2ccc(=O)[nH]n2)ccc1OC(F)F`, the results for the Potency in assay [1], in assay [6] and in assay [8] were 0.112 µM (active), 3.16 µM (active) and 0.316 µM (active), respectively. The Potency result in assay [4], in [5], in [9], in assay [10], in assay [12] and in [13] was “inactive” throughout. Further, the Potency result in assay [15] and in assay [17] was “inactive” throughout.
Turning to `C#C[C@]1(O)CC[C@H]2[C@@H]3CCc4cc(OC5CCCC5)ccc4[C@H]3CC[C@@]21C`, the Potency entry in [1], in assay [2], in assay [3], in assay [4], in assay [5] and in assay [20] was “inactive” in each case. The Potency entry in [10], in assay [11], in assay [12], in [13], in assay [14] and in assay [15] was “inactive” each time. The Potency entry in [16], in assay [17] and in assay [18] was “inactive” in each case.
On to `CCCCc1nc(Cl)c(CO)n1Cc1ccc(-c2ccccc2-c2nn[nH]n2)cc1`, for which the Potency entry in [1], in [7], in assay [10] and in assay [14] was “inactive” in each case. Besides, the Potency in [5] is 10 µM (active).
For `CC/C(=C(/CC)c1ccc(O)cc1)c1ccc(O)cc1`, the Potency entry in assay [1], in [2], in [3], in assay [4], in [5] and in [8] was “inactive” each time. The Potency entry in assay [9], in assay [10], in assay [11], in assay [12], in [13] and in assay [14] was “inactive” in each case. Also, the Potency result in [15], in assay [16], in assay [17] and in assay [18] was “inactive” each time.
For the compound `CN1CCC(=C2c3ccccc3Sc3ccccc32)CC1`, the Potency in [1] is 8.91 µM (active); in [2], 11.2 µM (active); in assay [3], 7.94 µM (active); in assay [4], 11.2 µM (active); in assay [5], 7.08 µM (active); in [6], 11.2 µM (active). Further, the Potency in [20] is 8.91 µM (active); in assay [8] it was 7.08 µM (active); in assay [11] it was 13.5 µM (active); in assay [12], 11.2 µM (active); in assay [13] it was 9.53 µM (active); in assay [14] it was 8.49 µM (active). Besides, the Potency in [19] is 12 µM (active).
As to `COc1ccc(CN2CCN(C(c3ccc(F)cc3)c3ccc(F)cc3)CC2)c(OC)c1OC`, the Potency was 8.91 µM (active) in [1]; 10 µM (active) in assay [3]; 8.91 µM (active) in assay [4]; 10 µM (active) in assay [5]; 7.94 µM (active) in [20]; 11.2 µM (active) in [8]. Moreover, the Potency was 15.1 µM (active) in [11], 7.08 µM (active) in [12], 16.9 µM (active) in [17] and 6.01 µM (active) in assay [19].
On to `C[C@@H]1CN(CCCn2c3ccccc3c3ccccc32)C[C@H](C)N1`, for which the Potency in assay [1] was 11.2 µM (active); in assay [3] it was 4.47 µM (active); in [20], 11.2 µM (active); in assay [8], 7.94 µM (active); in [12], 12.6 µM (active). Moreover, the Potency entry in assay [9] and in assay [16] was “inactive” throughout.
Turning to `CC(C)NC[C@@H](O)COc1cccc2ccccc12`, the Potency in assay [1] was 5.01 µM (active); in [20], 12.6 µM (active); in [8], 10 µM (active). The Potency result in assay [4], in [7], in assay [9], in assay [10], in assay [14] and in assay [16] was “inactive” each time. For the same compound, in assay [17], the Potency entry was “inactive”.
As to `CN(C)/N=N/c1nc[nH]c1C(N)=O`, the Potency result in assay [1], in assay [2], in [3], in assay [4], in assay [5] and in assay [20] was “inactive” throughout. The Potency entry in assay [7], in assay [8], in assay [9], in assay [10], in assay [11] and in [12] was “inactive” throughout. Further, the Potency result in [13], in [14], in assay [15], in assay [16], in [17] and in [18] was “inactive” throughout.
Consider `CN(C)C(=S)SC(=S)N(C)C`, for which the Potency in assay [1] was 10 µM (active); in assay [4] it was 11.2 µM (active); in assay [6], 10 µM (active); in assay [20], 10 µM (active); in assay [11] it was 10.7 µM (active); in assay [12] it was 11.2 µM (active). Further, the results for the Potency in assay [15], in assay [17] and in [19] were 15.1 µM (active), 15.1 µM (active) and 8.49 µM (active), respectively. For the same compound, the Potency result in assay [7] and in [9] was “inactive” throughout.
`CC(C)(C)CC(C)(C)c1ccc(O)c(Cc2ccc(Cl)cc2Cl)c1`: the Potency in assay [1] was 2.51 µM (active); in [2], 1.41 µM (active); in [3], 3.16 µM (active); in [4], 3.16 µM (active); in assay [5], 1 µM (active); in assay [6], 3.55 µM (active). In addition, the Potency in assay [20] is 2 µM (active); in assay [8], 3.16 µM (active); in [9] it was 4.78 µM (active); in [10], 0.757 µM (active); in assay [11] it was 1.51 µM (active); in [12] it was 2.51 µM (active). Moreover, the Potency was 3.38 µM (active) in [13]; 1.69 µM (active) in assay [14]; 3.79 µM (active) in assay [16]; 3.79 µM (active) in assay [17]; 4.78 µM (active) in [18]; 1.51 µM (active) in [19].

The values above are taken from PubChem BioAssay (NCATS).
